In all, about 1,900 compounds went through this assay and about 1,600 (84%) were called active. So high a share suggests a set chosen from earlier hits. Only a sample is shown. Unmarked numbers belong to inactive results.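 Rule for the calls: active = mean activation above a set limit taken from the primary screen (cut at about 8% in these data); inactive = the rest.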

The assay is described as follows: FXN GAA850 promoter activators in reporter cells, confirmation, cell-based, luminescence, HEK293 lucGAA850, triplicate (AID 588351).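 Note: 0% = DMSO wells and 100% = 10 µM SAHA wells.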 To be noted: HEK293 lucGAA850 FXN promoter luciferase reporter, 24 h; at 6 µM; active compounds read high; 100% = activation by SAHA. For orientation: A reporter such as luciferase makes a cellular process visible.
Regarding `COc1cc(/C=N/Nc2nc3ccccc3s2)ccc1O`, the activation is 34.8% (active).
On to `CCN(C[C@H]1N[C@@](CC)(C(=O)OC)[C@H]2C(=O)N(Cc3ccccc3)C(=O)[C@@H]12)S(=O)(=O)c1ccc(C(F)(F)F)cc1`, for which the activation was 10.5% (active).
For `Fc1ccc2nc(N3CCCCC3)sc2c1` the value was 27.8% (active); for `CN(C)S(=O)(=O)c1ccc2oc(SCC(=O)Nc3ccccc3F)nc2c1`, 44.6% (active); for `Cc1ccc2cc(/C=N/Nc3ccc(C(=O)O)cc3)c(Cl)nc2c1`, 44.5% (active).
Then `C=C1c2c(Cl)ccc(O)c2C(O)=C2C(=O)[C@]3(O)C(O)=C(C(N)=O)C(=O)[C@@H](N(C)C)[C@@H]3[C@@H](O)C12` (some centres undefined), with 15.5% (active); and `Oc1ccccc1-c1cc(-c2ccc(Cl)cc2)n[nH]1`, with 46.8% (active).
Turning to `CN(C)CCNC(=O)c1ccc(Cl)c2cc3ccccc3nc12`, the activation is 130% (active).
`Cc1cc(C)n2nc(CNS(=O)(=O)c3c(F)c(F)c(F)c(F)c3F)nc2n1`: the activation was 20.7% (active).
For `COc1ccc(N(CCC#N)S(=O)(=O)c2ccc(Cl)cc2)cc1` the value was 3.78%; for `O=C(NC1CCCC1)c1cc(-c2ccccc2)on1`, 67.8% (active); for `CCOc1ccc(Nc2oc(Cc3ccccc3)nc2C#N)cc1`, 32.1% (active).
For the compound `CNc1nc(Nc2ccc(C)c(Cl)c2)nc(N)c1[N+](=O)[O-]`, the activation was 71% (active).
Then `Cn1c(=O)n(C)c2cc(S(=O)(=O)N3CCCc4ccccc43)ccc21`, with 11.8% (active).
Then `O=C(Nc1nnc(S(=O)(=O)N2CCCCCC2)s1)c1cccc(Br)c1`, with 16.8% (active).
Then `Cc1ccc(C(=O)NNc2ncnc3ccccc23)cc1`, with 25.9% (active).
On to `O=C1N=C(N2CCCC2)S/C1=C\c1cccc(Br)c1`, for which the activation was 20.9% (active).
As for `O=C(Nc1ccc2c(c1)OCCO2)c1cnccn1`, the activation was 25.8% (active).
`COc1ccccc1C1=Nc2cccc3cccc(c23)N1`: the activation is 7.84% (active).
For `O=C1[C@H]2[C@@H](c3ccc(F)cc3)N3C(=O)N(c4ccc(C(F)(F)F)cc4)C(=O)[C@@]3(Cc3ccccc3)[C@H]2C(=O)N1C1CCCCC1` the value was 16.2% (active); for `COc1cc(C#Cc2ccc3cc(CCCO)oc(=O)c3c2)cc(OC)c1`, 44.9% (active).
Turning to `CCOc1ccc(N2C(=O)CC(N(CCc3ccc(OC)c(OC)c3)C(=S)Nc3ccccc3)C2=O)cc1` (centres undefined), the activation is 9.64% (active).
For `CC(C)c1ccc(NS(=O)(=O)c2cn(C)c(=O)n(C)c2=O)cc1` the value was 5.44%.
For `CCc1ccc(N(C(=O)c2csnn2)C(C(=O)NC2CCCCC2)c2ccncc2)cc1` (centres undefined) the value was 12.1% (active); for `CCOC(=O)c1cc2c(=O)n3ccccc3nc2n(CC(C)C)c1=NC(=O)c1c(-c2c(F)cccc2Cl)noc1C`, 3.22%.
Turning to `O=c1oc2ccccc2cc1-c1csc(Nc2ccc(O)cc2)n1`, the activation is 44.3% (active).
Then `CCCCNC(=O)N(O)C1N(/N=C/c2ccccc2O)C(=S)SC1(C)C` (centres undefined), with 14.1% (active).
As to `N#CCSc1nc2ccccc2c(=O)n1-c1ccccc1`, the activation was 16.2% (active).
Then `Cc1ccc(-c2c3c(=O)n(C)c(=O)n(C)c3cn2-n2cnnc2)cc1`, with 19% (active); and `COc1ccc(-c2nnc(SCC(=O)c3cccs3)o2)c(OC)c1`, with 26.2% (active).
`CC(C)(C)C(=O)c1cnc(Nc2ccccc2)s1`: the activation was 49.2% (active).
For `Cc1ccc(C2Nc3cccc4cccc(c34)N2)cc1` the value was 12.4% (active); for `COc1ccccc1N1CCN(C(=O)c2cc(-c3ccc(Br)cc3)on2)CC1`, 2.35%.
With `Cc1ccc(-n2c(C)cc(/C=C(\C#N)C(=O)NCC3CCCO3)c2C)cc1` (centres undefined), the activation is 41.3% (active).
Then `Cc1nnc(Sc2nc3c(c(=O)[nH]c(=O)n3C)n2Cc2ccccc2)s1`, with 5.05%.
`COc1ccc(/C=C/C(=O)Nc2ccc(C34CC5CC(CC(O)(C5)C3)C4)cc2)cc1OC`: the activation is 44.5% (active).
For `CC1(Cc2cccc(C#N)c2)C(=O)Nc2ccc(-c3cccc(C(F)(F)F)c3)cc21` (centres undefined) the value was 10.7% (active).
For `CCCNC(=O)c1c(Cl)cnn1-c1ccc(C)cc1` the value was 31.2% (active); for `C[C@@]12C(=O)N(c3cccc(Br)c3)C(=O)N1[C@H](c1ccc(Cl)cc1)[C@@H]1C(=O)N(C3CCCCC3)C(=O)[C@@H]12`, 5.12%.
For `CC[C@]1(C(=O)OC)[C@H]2C(=O)N(Cc3ccccc3)C(=O)[C@H]2[C@H]2CN=C(SCc3ccc(C#N)cc3)N21` the value was 11% (active).
For `O=C(COc1ccc(Cl)cc1Cl)NCCCNC(=O)c1cnccn1`, the activation is 7.43%.
For `CC(Sc1nc2c([nH]c3ccccc32)c(=O)n1C)c1ccccc1` (centres undefined), the activation is 16.1% (active).
Then `CCCCCOc1ccc(CSC2=NCCN2)cc1[N+](=O)[O-]`, with 38.6% (active); and `O=C1[C@H]2[C@@H](c3ccc(Cl)cc3)N3C(=O)N(c4cccc(F)c4)C(=O)[C@@]3(Cc3ccccc3)[C@H]2C(=O)N1C1CCCCC1`, with 11.2% (active).
As to `COc1ccc(-c2csc(Nc3ccc(O)cc3)n2)cc1`, the activation is 40.1% (active).
For `Cc1cc(C(=O)N/N=C\C(Br)=C\c2ccccc2)c(C)o1` the value was 26.2% (active); for `CC[C@@]12C(=O)N(c3ccccc3)C(=O)N1[C@H](c1ccc(Br)cc1)[C@@H]1C(=O)N(C(C)(C)C)C(=O)[C@@H]12`, 11.1% (active).
Turning to `Cc1noc(C)c1-c1ccc2ncnc(NC(C)c3ccco3)c2c1` (centres undefined), the activation is 20.1% (active).
For `CN1C(=O)/C(=C\c2cc(Br)cs2)c2ccccc21`, the activation is 38.3% (active).
Regarding `Cc1c(-c2ccccc2)nc(N)c(C#N)c1-c1cccs1`, the activation was 14.5% (active).
With `O=C(N/N=C/C=C/c1ccco1)c1cccs1`, the activation is 31.4% (active).
For the compound `CN(C)C(=S)N=c1ssc(=S)n1Cc1ccco1`, the activation is 32.8% (active).
For `COC(=O)[C@@]1(C)[C@H]2C(=O)N(Cc3ccccc3)C(=O)[C@H]2[C@H]2CN=C(SCC3CC3)N21` the value was 12.3% (active); for `CCCCn1c(SCC(=O)NCCc2ccc(OC)c(OC)c2)nc2c1c(=O)n(C)c(=O)n2C`, 8.75% (active); for `O=c1[nH]cnc2c1c(-c1ccccc1)cn2-c1ccc(F)cc1`, 9.89% (active).
On to `O=[N+]([O-])c1ccc(C=Nc2ccc(Cl)cc2Cl)s1`, for which the activation is 17.7% (active).
Then `O=C(NCc1ccco1)c1ccc(Cn2c(=O)c3sccc3n(Cc3ccc(F)cc3)c2=O)cc1`, with 6.19%.
As for `O=C(CN(c1cc(C(F)(F)F)ccc1Cl)S(=O)(=O)c1ccccc1)NCc1cccnc1`, the activation is 8.52% (active).
For `COc1ccc(-c2csc(Cc3nc(O)cs3)n2)cc1` the value was -4.16%.

(Values after PubChem BioAssay AID588351 (The Scripps Research Institute Molecular Screening Center, 2011).)
